Here are results for five compounds from PubChem BioAssay.

Calls of active or inactive are those of the source.

The nature of test [1]: small molecules captured by biotinylated probe aFSTL3 – biochemical, small-molecule microarray, fluorescence 635/667, stem cell growth factor project, primary screen (AID 1064).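 Also: measures binding of the biotinylated anti-FSTL3 antibody to printed compounds.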 The conditions noted are these: higher = more signal.
The nature of test [2]: binders from COS7 lysate, DM2A8 probe, primary screen, torsin A project, cell lysate, small-molecule microarray, fluorescence 635/667 (AID 1065). The conditions noted are these: higher = more signal, COS7 lysate expressing mutant human TOR1A.
Test [3] in a line: small molecules captured by biotinylated probe aFGF2 – biochemical, small-molecule microarray, fluorescence 635/667, stem cell growth factor project, primary screen (AID 1067).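 Also: measures binding of biotinylated aFGF2 protein to printed compounds on slides; z-score merges feature fluorescence and signal-to-noise across triplicate slides.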 The conditions noted are these: higher = more signal.
Test [4] can be described thus: small molecules captured by biotinylated probe aFGF10 – biochemical, small-molecule microarray, fluorescence 635/667, stem cell growth factor project, primary screen (AID 1071).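 Also: score merges 667 nm spot intensity and signal to noise from triplicate slides.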 The conditions noted are these: higher = more signal.
The target in test [5] is Neurogenic locus notch homolog protein 2 (Homo sapiens) (UniProt Q04721). The test can be described thus: small molecules binding Notch2 protein – biochemical, small-molecule microarray, 635 nm fluorescence, stem cell growth factors, primary screen (AID 1073). The conditions noted are these: higher = more signal.
Test [6] has as its target Pro-neuregulin-1, membrane-bound isoform (Homo sapiens) (UniProt Q02297). As to the kind of experiment: small molecules binding neuregulin-1 protein – biochemical, small-molecule microarray, fluorescence 635/667, psychiatric disease protein project, primary screen (AID 1075).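 Also: score combines 667 nm spot fluorescence with signal to noise.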 The conditions noted are these: NRG1 binding, 635 nm fluorescence, higher = more signal.
The subject of test [7] is Neuregulin-1 EGF-like domain. As to the kind of experiment: small molecules binding NRG1 EGF domain – biochemical, small-molecule microarray, 635 nm fluorescence, primary screen (AID 1081).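 Also: binding of the protein to compounds printed on small-molecule microarray slides.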 The conditions noted are these: higher = more signal.
The nature of test [8]: FRG1 expression reporter modulators in myotubes – cell-based, C2C12 myotubes, firefly/Renilla luciferase, luminescence, FRG1 inhibition for FSHD, primary screen (AID 1084). The conditions noted are these: FRG1 promoter luciferase, higher = more signal, called active from +8 up or from −8 down.
The nature of test [9]: small molecules captured by biotinylated probe aFST – biochemical, small-molecule microarray, fluorescence 635/667, stem cell growth factor project, primary screen (AID 1086).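 Also: score merges 667 nm fluorescence with signal-to-noise of each printed compound spot.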 The conditions noted are these: higher = more signal.
Test [10] in a line: binders of probe aHhip on microarray, primary screen, stem cell growth factor project, biochemical, small-molecule microarray, fluorescence 635/667 (AID 1087).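 Also: score merges spot fluorescence at 667nm with spot signal to noise ratio.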 The conditions noted are these: higher = more signal.
The test system of test [11] is PRMT1 (protein arginine N-methyltransferase 1). As to the kind of experiment: small molecules binding arginine methyltransferase PRMT1 – biochemical, small-molecule microarray, 635 nm fluorescence, primary screen (AID 1088).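 Also: binding of Prmt1 protein to compounds spotted on small-molecule microarray slides.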 The conditions noted are these: higher = more signal.
Test [12] is described as follows: growth effects on S. cerevisiae YJM789 – YJM789 clinical isolate, OD600, 24 h, basal, primary screen (AID 1089).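 Also: growth of clinical yeast isolate S. cerevisiae YJM 789 seeded 1000 cells per well; test concentration not given here.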 The conditions noted are these: higher = more signal, called active from +8 up or from −8 down.
Test [13] can be described thus: S. pombe growth modifiers, basal conditions – strain 972, OD600, 24 h, no modulator, primary screen (AID 1090).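 Also: basal condition with compound alone and no growth modifier present; test concentration not given here.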 The conditions noted are these: S. pombe 972 growth, higher = more signal, called active from +8 up or from −8 down.
Test [14] can be described thus: budding yeast growth modifiers under rapamycin – strain BY4716, OD600, 96 h, primary screen (AID 1091). Also: test concentration not given here. The conditions noted are these: S. cerevisiae BY4716 + rapamycin, higher = more signal, called active from +8 up or from −8 down.
The target in test [15] is Torsin-1A-interacting protein 2 (Homo sapiens) (UniProt Q8NFQ8). The test can be described thus: small molecules binding lysate-expressed LULL1 – cell lysate, human LULL1 lysate, 635/667 nm fluorescence, primary screen (AID 1092).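 Also: probe is lysate of COS7 cells overexpressing human LULL1; score merges per-feature 667 nm fluorescence with signal-to-noise.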 The conditions noted are these: small-molecule microarray, hLULL1 lysate binding, 635 nm fluorescence; higher = more signal.
Sequence of Torsin-1A-interacting protein 2 (Homo sapiens) (Q8NFQ8 whole entry, looked up): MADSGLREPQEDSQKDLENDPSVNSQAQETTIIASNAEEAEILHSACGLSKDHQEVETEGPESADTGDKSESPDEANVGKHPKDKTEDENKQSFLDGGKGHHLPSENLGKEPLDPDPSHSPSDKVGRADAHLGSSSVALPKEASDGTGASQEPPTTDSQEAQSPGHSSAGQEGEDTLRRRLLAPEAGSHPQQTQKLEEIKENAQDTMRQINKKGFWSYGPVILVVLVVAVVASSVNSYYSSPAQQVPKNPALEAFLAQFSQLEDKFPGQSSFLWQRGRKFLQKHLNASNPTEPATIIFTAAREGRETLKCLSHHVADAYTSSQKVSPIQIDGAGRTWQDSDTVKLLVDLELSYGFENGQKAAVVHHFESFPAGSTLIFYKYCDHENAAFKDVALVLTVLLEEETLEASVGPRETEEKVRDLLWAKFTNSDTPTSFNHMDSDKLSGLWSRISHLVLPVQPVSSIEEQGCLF
A short description of test [16]: optical density change of DRC41 E. coli – strain DRC41, OD650, 24 h, E. coli filamentation project, primary screen (AID 1093).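 Also: MC1000 strain lacking acrAB efflux and sulA so SOS filamentation is blocked; test concentration not given here.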 The conditions noted are these: E. coli DRC41 growth, higher = more signal, called active from +8 up or from −8 down.
Test [17] can be described thus: probe aLefty2 binding to arrayed compounds – biochemical, biotinylated probe, 635/667 nm fluorescence, primary screen (AID 1094).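 Also: score merges spot fluorescence near 667 nm with spot signal-to-noise ratio.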 The conditions noted are these: small-molecule microarray, higher = more signal.
In test [18] the test system is Noggin (protein binding on small-molecule microarray). As to the kind of experiment: small molecules binding Noggin protein – biochemical, 635/667 nm fluorescence, primary screen (AID 1095).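 Also: score merges 667 nm feature fluorescence with signal to noise over triplicate slides.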 The conditions noted are these: 635 nm fluorescence, higher = more signal.
Test [19] deals with Neurogenic locus notch homolog protein 3 (Homo sapiens) (UniProt Q9UM47). As to the kind of experiment: small molecules binding NOTCH3 protein – biochemical, 635/667 nm fluorescence, primary screen (AID 1096). The conditions noted are these: small-molecule microarray, 635 nm fluorescence, higher = more signal.
Sequence of Neurogenic locus notch homolog protein 3 (Homo sapiens) (Q9UM47 whole entry, looked up): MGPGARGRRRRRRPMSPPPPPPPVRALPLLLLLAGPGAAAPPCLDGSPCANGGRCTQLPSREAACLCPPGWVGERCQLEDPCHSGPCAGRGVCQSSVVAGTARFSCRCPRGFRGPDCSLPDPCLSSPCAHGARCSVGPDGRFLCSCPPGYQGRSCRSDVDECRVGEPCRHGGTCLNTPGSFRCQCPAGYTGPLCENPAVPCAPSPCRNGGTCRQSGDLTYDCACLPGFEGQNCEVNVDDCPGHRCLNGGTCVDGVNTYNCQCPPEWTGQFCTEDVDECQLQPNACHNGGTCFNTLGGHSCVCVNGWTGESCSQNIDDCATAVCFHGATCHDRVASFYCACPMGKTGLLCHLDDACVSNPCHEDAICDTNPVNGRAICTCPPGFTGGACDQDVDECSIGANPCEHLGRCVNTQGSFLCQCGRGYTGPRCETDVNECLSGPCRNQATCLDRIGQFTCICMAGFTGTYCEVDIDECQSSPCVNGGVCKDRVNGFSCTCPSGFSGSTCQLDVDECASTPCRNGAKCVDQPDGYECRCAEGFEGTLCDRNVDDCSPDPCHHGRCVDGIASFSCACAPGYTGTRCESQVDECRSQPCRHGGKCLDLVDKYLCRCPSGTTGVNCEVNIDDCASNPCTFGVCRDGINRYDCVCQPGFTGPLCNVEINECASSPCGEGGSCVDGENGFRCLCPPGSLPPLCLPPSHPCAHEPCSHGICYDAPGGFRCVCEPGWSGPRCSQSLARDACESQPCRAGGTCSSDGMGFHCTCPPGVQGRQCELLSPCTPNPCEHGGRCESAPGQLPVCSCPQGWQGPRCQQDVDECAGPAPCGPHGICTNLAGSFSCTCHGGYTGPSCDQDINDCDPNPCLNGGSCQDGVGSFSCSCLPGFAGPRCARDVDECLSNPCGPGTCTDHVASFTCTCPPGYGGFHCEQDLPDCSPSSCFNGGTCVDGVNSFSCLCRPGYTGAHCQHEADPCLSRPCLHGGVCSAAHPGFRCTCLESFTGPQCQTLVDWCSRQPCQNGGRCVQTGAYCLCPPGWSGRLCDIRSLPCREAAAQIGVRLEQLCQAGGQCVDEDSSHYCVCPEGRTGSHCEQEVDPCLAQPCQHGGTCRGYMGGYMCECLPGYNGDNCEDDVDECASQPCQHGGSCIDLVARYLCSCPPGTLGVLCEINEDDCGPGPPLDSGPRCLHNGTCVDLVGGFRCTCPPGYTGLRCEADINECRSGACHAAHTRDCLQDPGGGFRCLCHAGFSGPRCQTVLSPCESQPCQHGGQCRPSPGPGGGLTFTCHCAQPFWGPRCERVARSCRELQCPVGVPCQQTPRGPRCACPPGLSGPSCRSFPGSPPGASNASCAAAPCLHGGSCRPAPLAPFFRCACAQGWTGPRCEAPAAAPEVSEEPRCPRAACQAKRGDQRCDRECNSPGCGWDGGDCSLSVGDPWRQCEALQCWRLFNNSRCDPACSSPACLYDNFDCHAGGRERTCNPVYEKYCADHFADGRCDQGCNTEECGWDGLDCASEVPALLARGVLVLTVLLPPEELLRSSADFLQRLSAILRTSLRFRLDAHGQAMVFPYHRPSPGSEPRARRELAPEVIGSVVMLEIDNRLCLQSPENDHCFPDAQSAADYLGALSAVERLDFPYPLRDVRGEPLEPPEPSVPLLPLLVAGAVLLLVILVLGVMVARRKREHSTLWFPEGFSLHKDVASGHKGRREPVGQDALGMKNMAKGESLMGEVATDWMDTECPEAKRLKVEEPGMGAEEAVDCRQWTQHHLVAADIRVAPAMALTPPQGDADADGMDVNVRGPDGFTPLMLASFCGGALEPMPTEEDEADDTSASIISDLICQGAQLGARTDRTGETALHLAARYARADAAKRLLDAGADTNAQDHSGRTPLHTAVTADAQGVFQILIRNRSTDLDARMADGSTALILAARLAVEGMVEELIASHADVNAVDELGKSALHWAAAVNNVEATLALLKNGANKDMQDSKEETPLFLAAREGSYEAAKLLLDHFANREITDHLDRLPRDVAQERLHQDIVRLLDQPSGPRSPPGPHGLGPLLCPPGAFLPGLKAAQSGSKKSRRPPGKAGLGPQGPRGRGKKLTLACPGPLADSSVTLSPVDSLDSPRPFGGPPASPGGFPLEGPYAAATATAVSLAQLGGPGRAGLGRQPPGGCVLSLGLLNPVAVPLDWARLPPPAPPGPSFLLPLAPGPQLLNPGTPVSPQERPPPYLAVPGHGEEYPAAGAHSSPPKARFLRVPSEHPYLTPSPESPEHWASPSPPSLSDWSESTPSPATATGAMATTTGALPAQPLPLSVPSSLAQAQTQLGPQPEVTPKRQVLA
Test [20] is described as follows: probe aEGFR binding to arrayed compounds – biochemical, biotinylated probe, 635/667 nm fluorescence, primary screen (AID 1097).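 Also: probe is a biotinylated anti-EGFR antibody binding compounds printed on slides; score combines fluorescence near 667 nm and signal to noise of each spot.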 The conditions noted are these: small-molecule microarray, higher = more signal.

Sequence of Pro-neuregulin-1, membrane-bound isoform (Homo sapiens) (Q02297 whole entry, looked up, the tested form may be a part, canonical isoform): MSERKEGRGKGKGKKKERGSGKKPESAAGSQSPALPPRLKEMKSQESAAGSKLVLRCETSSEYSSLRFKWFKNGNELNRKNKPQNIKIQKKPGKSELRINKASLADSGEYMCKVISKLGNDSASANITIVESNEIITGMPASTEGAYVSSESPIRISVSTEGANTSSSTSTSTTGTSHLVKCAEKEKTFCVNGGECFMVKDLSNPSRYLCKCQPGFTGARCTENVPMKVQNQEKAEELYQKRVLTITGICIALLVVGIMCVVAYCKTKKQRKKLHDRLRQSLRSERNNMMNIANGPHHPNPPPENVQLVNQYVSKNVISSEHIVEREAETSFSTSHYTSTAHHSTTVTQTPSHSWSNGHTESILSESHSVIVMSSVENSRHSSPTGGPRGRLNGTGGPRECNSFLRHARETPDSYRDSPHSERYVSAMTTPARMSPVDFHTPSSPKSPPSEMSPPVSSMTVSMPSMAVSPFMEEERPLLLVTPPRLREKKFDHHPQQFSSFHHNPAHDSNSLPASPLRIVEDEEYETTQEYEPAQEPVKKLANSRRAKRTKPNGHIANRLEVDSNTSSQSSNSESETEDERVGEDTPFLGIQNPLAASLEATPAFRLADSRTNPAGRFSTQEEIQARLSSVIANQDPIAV

In the case of `C=C[C@@H](OC)[C@H](OC(=O)Nc1ccc(OC)cc1)c1ccc(OC)c(O)c1`, the composite z-score was 0.54 in test [1]; -0.998 in test [2]; -0.087 in [3]; -0.624 in test [4]; -1.06 in test [5]; -0.401 in test [6]. The composite z-score was 1.23 in test [7]; -0.857 in [9]; 0.0505 in [10]; -0.391 in test [11]; 1.04 in [15]; -0.124 in test [17]. The composite z-score was -0.527 in test [18], -0.449 in test [19] and -0.25 in [20]. The z-score in test [8] is 3.56 (inactive); in test [12], 0.239 (inactive); in test [13], -0.375 (inactive); in test [14], -0.901 (inactive); in test [16], 0.234 (inactive).
With `C=C(/C(=C/C[C@H](OC(=O)c1ccncc1)c1ccccc1OCCO)c1cnc2ccccc2c1)C(C)C`, the composite z-score was -0.145 in [1]; 0.763 in test [2]; -0.0316 in test [3]; 1.18 in test [4]; 1.55 in test [5]; 1.01 in [6]. The composite z-score in test [7] was 1.22; in [9] it was 0.853; in test [10] it was -0.112; in [11], 1.54; in [15], 2.27; in [17] it was -0.0632. Further, the composite z-score in test [18] is 1.13; in test [19], 1.02; in test [20] it was -0.0828. In addition, the z-score in [8] was -0.0406 (inactive); in test [12] it was -2.36 (inactive); in [13], -0.555 (inactive); in [14], 2.22 (inactive); in [16], -0.0584 (inactive).
`CC(C)c1ccc(NN2C(C(O)Cc3ccccc3)C=CC3C(=O)N(c4ccccc4)C(=O)C32)cc1` (stereo not given): the composite z-score is 0.0399 in test [1]; -0.0235 in test [2]; 0.0116 in test [3]; 0.408 in [4]; 1.5 in test [5]; 1.76 in [6]. Further, the composite z-score is 0.593 in test [7]; 1.36 in test [9]; -0.0645 in [10]; 1.48 in test [11]; 3.51 in test [15]; 0.388 in test [17]. The composite z-score in [18] was found to be 0.294; in [19], 1.07; in test [20], 0.205. Besides, the z-score in test [8] was 0.0899 (inactive); in test [12] it was -0.619 (inactive); in [13] it was -0.699 (inactive); in test [14], 0.844 (inactive); in test [16], -1.36 (inactive).
In the case of `COc1ccc([Si](C)(C)[C@H]2[C@H](CCO)O[C@@]3(C(=O)N(Cc4ccc(N5C(=O)c6ccccc6Oc6ccccc65)cc4)c4ccccc43)[C@@H]2C)cc1`, the composite z-score in [1] is 0.603; in [2], -0.352; in test [3] it was -0.081; in [4], 0.251; in [5], -0.389; in test [6], 0.0473. The composite z-score is 0.644 in test [7]; -0.601 in test [9]; -0.284 in test [10]; 0.263 in test [11]; 0.822 in test [15]; 0.0004 in [17]. For the same compound, the composite z-score is -1.01 in test [18], -0.532 in [19] and 0.0125 in [20]. In addition, the z-score in [8] was -3.69 (inactive); in [12], 2.1 (inactive); in test [13], -1.25 (inactive); in [14], 22.7 (active); in test [16] it was 0.511 (inactive).
Turning to `COc1cc2c(cc1O)C(c1cccs1)N(Cc1sc3ccccc3c1Cl)CC2` (stereo not given), the composite z-score was -0.181 in test [1]; 1.14 in test [2]; 0.115 in test [3]; 1.18 in test [4]; 1.55 in [5]; 2.09 in [6]. Also, the composite z-score is 1.42 in [7]; 1.11 in test [9]; 3.57 in test [10]; 1.53 in test [11]; 3.3 in test [15]; 0.105 in test [17]. Besides, the composite z-score in test [18] came out at 1.03; in test [19] it was 1.03; in test [20] it was 0.14. Also, the z-score in [8] was -0.19 (inactive); in [12], -0.642 (inactive); in test [13], -1.93 (inactive); in [14], -1.63 (inactive); in [16], -0.31 (inactive).
